This passage reports growth results from PubChem BioAssay (NCI).

Molecules are shown by their SMILES. This is part of a sample that, as a whole, favours compounds with a hit. Of some 83,000 tested, about 20% had one in any assay.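 Cells were grown in 96-well plates and exposed to the test compound at a single concentration for 48 hours; results are reported as percent growth, with values below 10 considered active.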 Unmarked numbers belong to inactive results. Calls of active or inactive are those of the source.

Test systems include HT29 colon; SNB-75 CNS; SNB-19 CNS; U251 CNS; PC-3 prostate; SK-MEL-5 melanoma; UACC-62 melanoma; LOX IMVI melanoma; SK-MEL-28 melanoma; SK-MEL-2 melanoma; SN12C renal; UO-31 renal; TK-10 renal; ACHN renal; CAKI-1 renal; CCRF-CEM leukemia; MOLT-4 leukemia; SR leukemia; EKVX NSCLC; A498 renal.
What all share (assay): NCI-60 one-dose screen, 48 h (100 = growth as untreated, 0 = no growth, -100 = all killed)
Holding throughout (conditions): 10 µM unless noted

Take `COc1ccc(-n2nnc(C(=O)O)c2-c2cc(OC)c(OC)c(OC)c2)cc1`: the growth with HT29 colon is 97.2%; in the test on SNB-75 CNS it was 95.5%; with SNB-19 CNS it was 104%; in the test on U251 CNS, 95.9%; in the test with PC-3 prostate it was 106%; with SK-MEL-5 melanoma, 104%. The growth is 109% in the test on UACC-62 melanoma; 94.9% in the test with LOX IMVI melanoma; 104% in the test with SK-MEL-28 melanoma; 95% with SK-MEL-2 melanoma; 105% in the test on SN12C renal; 110% in the test with UO-31 renal. Moreover, the growth is 93.2% with TK-10 renal; 105% in the test with ACHN renal; 102% with CAKI-1 renal; 105% with CCRF-CEM leukemia; 94% in the test with MOLT-4 leukemia; 85.4% with SR leukemia.
As to `CC/C(=C\c1ccc(N(C)C)cc1)c1nc2ccccc2c(=O)[nH]1`, the growth in the test on HT29 colon was 81.7%; in the test with SNB-75 CNS, 88.3%; with SNB-19 CNS it was 102%; with U251 CNS, 86.3%; with PC-3 prostate, 107%; with SK-MEL-5 melanoma, 97.4%. Besides, the growth was 84.1% with UACC-62 melanoma; 94.2% in the test on LOX IMVI melanoma; 152% in the test on SK-MEL-28 melanoma; -13.9% (active) in the test with SK-MEL-2 melanoma; 93% in the test on EKVX NSCLC; 106% in the test with SN12C renal. Also, the growth was 108% with UO-31 renal; 51.1% in the test on TK-10 renal; 93.4% in the test with ACHN renal; 118% with A498 renal; 110% in the test with CCRF-CEM leukemia; 140% in the test on MOLT-4 leukemia. Moreover, the growth in the test on SR leukemia is 77.4%.
With `Clc1cccc(Cc2cn3cc(-c4ccccc4)nc3s2)c1`, the growth was 53.4% in the test with HT29 colon; 73.8% in the test on SNB-75 CNS; 65.8% with SNB-19 CNS; 67.7% in the test on U251 CNS; 51.8% in the test on PC-3 prostate; 2.66% (active) in the test on SK-MEL-5 melanoma. Also, the growth in the test with UACC-62 melanoma was 23.3%; in the test with LOX IMVI melanoma, 23.5%; in the test on SK-MEL-28 melanoma, 48.8%; in the test with SK-MEL-2 melanoma it was 72%; in the test on SN12C renal it was 68.2%; in the test with UO-31 renal, 49.7%. Also, the growth is 69.2% in the test on TK-10 renal; 27.9% in the test with ACHN renal; 47.8% in the test with CAKI-1 renal; 84.9% in the test with A498 renal; 63.4% in the test with CCRF-CEM leukemia; 64.1% in the test on MOLT-4 leukemia.
For `CCCCCCOc1ccc(/C=N/NC(N)=S)cc1`, the growth is 38.7% in the test with HT29 colon; 58.9% in the test with SNB-75 CNS; 80.1% in the test on SNB-19 CNS; 58.4% in the test with U251 CNS; 49.4% in the test on PC-3 prostate; 53.6% in the test on SK-MEL-5 melanoma. Moreover, the growth in the test with UACC-62 melanoma was 44.6%; in the test on LOX IMVI melanoma, 55.6%; with SK-MEL-28 melanoma, 76.1%; in the test on SK-MEL-2 melanoma it was 69.6%; with SN12C renal, 22.2%; with UO-31 renal, 17.8%. The growth with TK-10 renal is 54.3%; in the test on ACHN renal, 61.6%; in the test with A498 renal, 99.7%; with CCRF-CEM leukemia it was 6.97% (active); in the test on MOLT-4 leukemia, 7.23% (active).
Take `O=C(O)c1ccccc1C(=O)OC1CCCC2CCCC21` (stereo not given): the growth was 100% with HT29 colon; 96.5% in the test with SNB-75 CNS; 104% in the test on SNB-19 CNS; 114% in the test on U251 CNS; 97.5% with PC-3 prostate; 104% in the test on SK-MEL-5 melanoma. Moreover, the growth in the test on UACC-62 melanoma is 97%; in the test with LOX IMVI melanoma it was 95.1%; with SK-MEL-28 melanoma, 109%; in the test with SK-MEL-2 melanoma it was 136%; with EKVX NSCLC, 92.4%; in the test with SN12C renal it was 95.8%. The growth in the test on UO-31 renal is 104%; with TK-10 renal it was 116%; in the test with ACHN renal, 103%; with CAKI-1 renal, 93.1%; with CCRF-CEM leukemia, 97%; in the test with MOLT-4 leukemia, 98.7%. The growth in the test with SR leukemia is 104%.
For `C=C(C)[C@H]1CC/C(C)=C/CC[C@]2(C)O[C@H]2CC/C(C=O)=C\C1O` (stereo not given in full), the growth with HT29 colon is 98.2%; in the test on SNB-75 CNS, 106%; in the test with SNB-19 CNS, 112%; with U251 CNS it was 103%; in the test with PC-3 prostate, 122%; with SK-MEL-5 melanoma, 94.8%. The growth is 106% in the test on UACC-62 melanoma; 98.1% in the test on LOX IMVI melanoma; 115% in the test with SK-MEL-28 melanoma; 1410% with SK-MEL-2 melanoma; 103% in the test with EKVX NSCLC; 101% in the test with SN12C renal. In addition, the growth with UO-31 renal was 58.1%; with TK-10 renal it was 106%; with ACHN renal, 99%; in the test with A498 renal it was 143%; with CCRF-CEM leukemia it was 137%; in the test on MOLT-4 leukemia it was 142%. Also, the growth in the test on SR leukemia is 120%.
With `Cc1c(C(N)=O)sc2nc(SCC(=O)Nc3ccc(Cl)cc3)n(-c3ccccc3)c(=O)c12`, the growth with HT29 colon was 87.9%; in the test with SNB-75 CNS it was 94.3%; with SNB-19 CNS, 101%; in the test on U251 CNS it was 98.4%; with PC-3 prostate it was 73%; in the test on SK-MEL-5 melanoma, 110%. The growth in the test with UACC-62 melanoma was 96.8%; in the test on LOX IMVI melanoma, 98.1%; with SK-MEL-28 melanoma, 181%; with SK-MEL-2 melanoma, -16.1% (active); with EKVX NSCLC, 98.4%; in the test on SN12C renal, 95.2%. Also, the growth in the test with UO-31 renal was 121%; in the test with TK-10 renal, 52.8%; in the test with ACHN renal, 106%; in the test on A498 renal, 192%; in the test on CCRF-CEM leukemia, 86.3%; with MOLT-4 leukemia, 156%. In addition, in the test on SR leukemia, the growth is 106%.
Take `CN(C)c1nc(N)nc(Cn2c(-c3nonc3N)nc3ccccc32)n1`: the growth with HT29 colon was 72.9%; in the test with SNB-75 CNS, 56.4%; in the test on SNB-19 CNS, 91.8%; with U251 CNS it was 90.1%; in the test with PC-3 prostate it was 82.6%; in the test with SK-MEL-5 melanoma, 86.9%. Besides, the growth with UACC-62 melanoma is 73%; in the test on LOX IMVI melanoma, 76.6%; with SK-MEL-28 melanoma, 82%; with SK-MEL-2 melanoma it was 90.5%; in the test on SN12C renal, 95.3%; in the test on UO-31 renal, 65.2%. The growth is 107% in the test with TK-10 renal; 88.3% in the test with ACHN renal; 77.9% in the test on CAKI-1 renal; 82.5% in the test with A498 renal; 78.9% with CCRF-CEM leukemia; 90.8% in the test with MOLT-4 leukemia.
Take `CC[N+](CC)(CCOCCOCC[N+](CC)(CC)Cc1ccc([N+](=O)[O-])cc1)Cc1ccc([N+](=O)[O-])cc1`: the growth was 113% with HT29 colon; 85.7% in the test on SNB-75 CNS; 101% in the test with SNB-19 CNS; 100% in the test with U251 CNS; 87.6% in the test on PC-3 prostate; 96.8% in the test with SK-MEL-5 melanoma. Moreover, the growth in the test on UACC-62 melanoma is 88.4%; in the test with LOX IMVI melanoma it was 104%; in the test with SK-MEL-28 melanoma, 115%; with SK-MEL-2 melanoma, 106%; with EKVX NSCLC, 101%; with SN12C renal it was 94.2%. The growth was 68.5% in the test on UO-31 renal; 95% in the test on TK-10 renal; 102% with ACHN renal; 93.7% in the test on CAKI-1 renal; 84.8% in the test with MOLT-4 leukemia; 107% in the test with SR leukemia.
